This passage reports outcome and AC50 results from PubChem BioAssay (EPA / NIEHS).

Structures are written as SMILES. Records with an inconclusive call do not appear. The source made the active and inactive calls. The calls were made as follows: active = hit-call score of the fitted dose curve at least 0.9, where 1 is the maximum; inconclusive = response in the unintended direction; inactive = score below 0.9.

In this test the target is frog Thyroid hormone Receptor alpha (TRa), thra-a (gene 397942) (UniProt P15204). Kind of test: ATG_frTRa_XSP2: Attagene TRANS-FACTORIAL Multi-Species (XSP2) HepG2 Assay for frog Thyroid hormone Receptor alpha (TRa) (AID 2283839).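 As to AC50: AC50 reflects induction of frog TRa-driven reporter mRNA above DMSO baseline.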 As for the experimental part: ATG_XSP2_multi-species_TRANS is a cell-based, multiplexed assay created by modifying the existing Attagene TRANS-FACTORIAL system to include a panel of nuclear receptors from some or all the following species: human (Homo sapiens), mouse (Mus musculus), frog (Xenopus laevis), zebrafish (Danio rerio), chicken (Gallus gallus), and turtle (Chrysemys picta). The ECOTOX-FACTORIAL format uses HepG2, a human liver cell line, with measurements taken at 24 hours after chemical dosing in a 24-well plate. Xsp2 included 3 nM 6-alpha-fluorotestosterone and 1.5 nM norgestrel to stimulate the androgen receptor.ATG_frTRa_XSP2 is one of 29 assay components measured or calculated from the ATG_XSP2_multi-species_TRANS assay. It is designed to make measurements of mRNA induction, a form of inducible reporter, as detected with fluorescence intensity signals by Reverse transcription polymerase chain reaction (RT-PCR) and Capillary electrophoresis technology.The assay endpoint ATG_frTRa_XSP2 was analyzed in the positive analysis fitting direction relative to DMSO as the negative control and baseline of activity. Using a type of inducible reporter, measures of mRNA for gain-of-signal activity can be used to understand the reporter gene at the transcription factor-level as they relate to the gene TR. Furthermore, this assay endpoint can be referred to as a primary readout, because this assay has produced multiple assay endpoints where this one serves a reporter gene function. To generalize the intended target to other relatable targets, this assay endpoint is annotated to the nuclear receptor intended target family, where the subfamily is non-steroidal.
Sequence of frog Thyroid hormone Receptor alpha (TRa), thra-a (gene 397942) (P15204 whole entry, looked up): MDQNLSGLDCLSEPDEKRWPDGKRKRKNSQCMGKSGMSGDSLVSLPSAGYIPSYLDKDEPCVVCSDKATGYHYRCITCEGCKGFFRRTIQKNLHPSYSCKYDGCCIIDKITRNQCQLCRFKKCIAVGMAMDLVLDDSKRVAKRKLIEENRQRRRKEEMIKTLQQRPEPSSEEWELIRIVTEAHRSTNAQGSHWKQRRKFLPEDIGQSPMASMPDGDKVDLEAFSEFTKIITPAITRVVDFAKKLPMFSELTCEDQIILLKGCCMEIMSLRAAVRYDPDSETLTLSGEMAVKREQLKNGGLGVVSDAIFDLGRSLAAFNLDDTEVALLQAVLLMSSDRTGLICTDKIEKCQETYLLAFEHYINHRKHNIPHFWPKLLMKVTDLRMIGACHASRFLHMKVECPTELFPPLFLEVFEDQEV
Human liver HepG2 cells are transiently transfected with multiple reporter transcription units (MRTUs) in 6-well plates using FuGene 6 reagent (Roche; 3 ml FuGene/1 mg DNA). The MRTU constructs are regulated by a cis-regulating element (promoter). […] A major difference between the CIS and TRANS system is that in CIS activities of endogenous TFs are measured, whereas the TRANS assay evaluates changes in activities of exogenous, chimeric NR-Gal4 proteins. […] At the end of 24 hour incubation, total RNA was isolated using TriZol reagent (Invitrogen). The isolated RNA is then reverse-transcribed using oligo(dT) primer and Mo-MLV reverse transcriptase (Invitrogen) with DNAse I (Ambion) treatment for 30 min. The one-tenth of the produced cDNA was amplified by PCR using Taq DNA polymerase (Invitrogen) and two reporter sequence-specific primers. The PCR products were fluorescently labeled by primer extension with 6-arboxyfluorescein (6-FAM) 5'-labeled reporter sequence-specific primer (2 min at 95 C, 20 s at 68 C and 10 min at 72 C) and these products were digested with 5U of HpaI (New England Biolabs) for 2h at 37 C. The fragments were purified using Qiaquick PCR columns (Qiagen), analyzed on an ABI 3130xL genetic analyzer (Applied Biosystems) with peak positions identified by using a set of X-rhodamine (ROX)-labeled MapMarker1000 molecular weight standards (BioVentures). The raw capillary electrophoresis data was processed using Attagraph software (Attagene).
Consider `ClC(Cl)=C(c1ccc(Cl)cc1)c1ccc(Cl)cc1`, for which the call was inactive.

Take `C[C@]12CCC(=O)C=C1CC[C@@H]1[C@@H]2CC[C@]2(C)C(=O)CC[C@@H]12`: the call was inactive.

Regarding `CCC(=O)O[C@H]1CC[C@H]2[C@@H]3CCC4=CC(=O)CC[C@]4(C)[C@H]3CC[C@]12C`, the call was inactive.

With `Clc1ccc(C(c2ccccc2Cl)C(Cl)(Cl)Cl)cc1` (stereo unspecified), the compound was called inactive.

In the case of `Oc1ccc(C(c2ccc(O)cc2)(C(F)(F)F)C(F)(F)F)cc1`, the outcome was inactive.

For `CCOC(=O)C(O)(c1ccc(Cl)cc1)c1ccc(Cl)cc1`, the call was inactive.

Regarding `c1cc2ccc3cccc4ccc(c1)c2c34`, the result was inactive.

In the case of `CC(c1ccc(O)cc1)(c1ccc(O)cc1)c1ccc(O)cc1`, the call was inactive.

Regarding `CC(C)(c1ccccc1)c1ccc(O)cc1`, the call was inactive.

By AC50 is commonly meant the midpoint of the concentration-response curve, whichever way the signal moves. Consider `CC(C)(O)C(=O)Nc1ccc([N+](=O)[O-])c(C(F)(F)F)c1`, for which the AC50 is 9.93 µM (active).

In the case of `Cc1cc(-c2ccc(N)c(C)c2)ccc1N`, the compound was classed as inactive.
